# According to the supplement of paper PMC12024424:
# Structures can show the parent of a compound that is named as a salt.
# Test system: Staphylococcus aureus Sa2 (MRSA, cystic fibrosis isolate)
# Assay: growth reduction vs untreated control (viable cell count); higher = stronger antibacterial activity; extreme values may be limits of the assay
# Settings: 0.1 mM; 24 h
# Description: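 Single-dose screen of the MedChem Express Drug Repurposing Library (0.1 mM, 1% DMSO) against planktonic MRSA S. aureus Sa2 (CF isolate) in TSB in 96-well plates, 37 °C aerobic, 24 h. Assays were run in triplicate and repeated twice.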
row,Compound,growth reduction [%]
1,CCNC1=Nc2ccc(Cl)cc2C(C)(c2ccccc2)O1 (stereo not drawn) [Etifoxine],100
2,C[S+]([O-])CCCCN=C=S (stereo not drawn) [Sulforaphane],100
3,COc1cccc2c1cc([N+](=O)[O-])c1c(C(=O)O)cc3c(c12)OCO3 [Aristolochic acid A],100
4,O=C(O)c1nn(Cc2ccc(Cl)cc2Cl)c2ccccc12 [Lonidamine],90
5,O=c1[nH]c2ccccc2n1C1CCN(CCCC(c2ccc(F)cc2)c2ccc(F)cc2)CC1 [Pimozide],98
6,Cc1cc2c(C(C)C)c(O)c(O)c(C=O)c2c(O)c1-c1c(C)cc2c(C(C)C)c(O)c(O)c(C=O)c2c1O [(R)-(-)-Gossypol acetic acid],100
7,CC[C@H](C)C1O[C@]2(C=C[C@@H]1C)C[C@@H]1C[C@@H](C/C=C(\C)[C@@H](O[C@H]3C[C@H](OC)[C@@H](O[C@H]4C[C@H](OC)[C@H](NC)[C@H](C)O4)[C@H](C)O3)[C@@H](C)/C=C/C=C3\CO[C@@H]4[C@H](O)C(C)=C[C@@H](C(=O)O1)[C@]34O)O2 (stereo partly drawn) [Emamectin (Benzoate)],100
8,O=c1c2ccccc2[se]n1-c1ccccc1 [Ebselen],100
9,c1ccc2c(c1)Sc1ccccc1N2CC1CN2CCC1CC2 (stereo not drawn) [Mequitazine],96
10,O=C(CNC(=O)c1ccc(C2=NOC(c3cc(Cl)cc(C(F)(F)F)c3)(C(F)(F)F)C2)c2ccccc12)NCC(F)(F)F (stereo not drawn) [Afoxolaner],98
11,Cc1cc2c(C(C)C)c(O)c(O)c(C=O)c2c(O)c1-c1c(C)cc2c(C(C)C)c(O)c(O)c(C=O)c2c1O [Gossypol],100
12,Cc1cc2c(C(C)C)c(O)c(O)c(C=O)c2c(O)c1-c1c(C)cc2c(C(C)C)c(O)c(O)c(C=O)c2c1O [Gossypol (acetic acid)],100
13,Fc1ccc(C(OCCN2CCN(CCCc3ccccc3)CC2)c2ccc(F)cc2)cc1 [Vanoxerine (dihydrochloride)],99
